According to PMC7826789 (International Journal of Molecular Sciences, 2021):

Tested on: MAPKAPK2
Conditions: Compound Concentration (nM):1000
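Further: KINOMEscan scanMAX binding as percent activity remaining versus control; lower means stronger binding.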

Percent Control, inactive:
COc1cccc(-n2ncc3c(N/N=C/c4ccncc4)ncnc32)c1 [GW784752X] 88%
C[C@@H](Oc1cc(-n2cnc3ccc(OC4CCN(C)CC4)cc32)sc1C(N)=O)c1ccccc1Cl [GSK579289A] 100%
Cl.O=C(Nc1ccc(Oc2ccc3[nH]c(NC(=O)c4ccccc4)nc3c2)cc1)Nc1cc(C(F)(F)F)ccc1F [GW709042A] 100%
C/C(Nc1ccc(S(N)(=O)=O)cc1)=C1/C(=O)Nc2ccccc21 [GW335962X] 100%

Tested on: MAPKAPK5
Conditions: Compound Concentration (nM):1000

Percent Control, inactive:
Cl.O=S1CCN(Cc2ccc(-c3ccc4ncnc(Nc5ccc(OCc6ccccc6)c(F)c5)c4c3)o2)CC1 [GW576924A] 98%
COc1ccc2[nH]c3c4[nH]c5ccc(OC)cc5c4c4c(c3c2c1)C(=O)NC4=O [GW296115X] 90%
COc1cc2ncnc(Nc3ccc4c(cnn4Cc4ccccc4)c3)c2cc1OC.Cl [GW282449A] 88%
COc1cc(C=NNc2ncnc3c2cnn3-c2ccccc2)ccc1O [GW513184X] 97%
COc1ccccc1-c1cc(/C=C2\C(=O)Nc3ncc(Br)cc32)cc(Br)c1O [GW442130X] 100%
CN1CCN(C(=O)c2ccc(NC(=O)Nc3ccc(N(C)c4ccnc(Nc5ccc(CS(C)(=O)=O)cc5)n4)cc3)cc2)CC1.Cl [GW830263A] 84%
O=C1Nc2ccc(C(=O)c3ccco3)cc2C1=Cc1cc(Cl)c(O)c(Cl)c1 [GW406108X] 100%
COc1cc(/C=N/Nc2ncnc3[nH]ncc23)ccc1O [GW578748X] 100%
Cc1cc(O)cc(C)c1/C=C/c1cncc(C(N)=O)c1 [GW435821X] 100%
CCS(=O)(=O)c1ccc(OC)c(Nc2ncc(-c3cccc(F)c3)o2)c1 [GW621970X] 94%
Cl.O=C(Nc1ccc(Oc2ccc3[nH]c(NC(=O)c4ccco4)nc3c2)cc1)Nc1cc(C(F)(F)F)ccc1F [GW683134A] 100%
Nc1ncnc2occ(-c3ccc(NC(=O)Nc4cc(C(F)(F)F)ccc4F)cc3)c12 [GW770249X] 100%
O=C(Nc1n[nH]c2nc(-c3ccc(O)cc3)c(Br)cc12)C1CC1 [SB-725317] 100%
CC1=C(C(=O)Nc2ccc3[nH]ncc3c2)C(c2ccc(Cl)c(Cl)c2)CC(=O)N1 (stereo not drawn) [GSK299115A] 100%
NS(=O)(=O)c1ccc(N/N=C2\C(=O)Nc3ccc(Cl)cc32)cc1 [GW280670X] 100%
CC1=C(C(=O)Nc2ccc3[nH]ncc3c2)C(c2ccc3ccccc3c2)CC(=O)N1 (stereo not drawn) [GSK270822A] 96%
COc1cccc(-c2c[nH]c3c(N/N=C/c4ccncc4)ncnc23)c1 [GW814408X] 100%
NS(=O)(=O)c1ccc(N/N=C2\C(=O)Nc3ccc(C(=O)NCCc4c[nH]cn4)cc32)cc1 [GW300660X] 100%
CN(C)CCNC(=O)Nc1ccc(N(C)c2ccnc(Nc3ccc(CS(C)(=O)=O)cc3)n2)cc1.Cl [GW830900A] 93%
COc1ccc2cc(-c3c(-c4ccncc4)nc(-c4ccc(S(C)(=O)=O)cc4C)n3C)ccc2c1 [SB-633825] 95%
NS(=O)(=O)c1ccc(N/N=C2\C(=O)Nc3ccc(-c4cnco4)cc32)cc1 [GW276655] 100%
CN(C)c1cc2c(Nc3ccc4c(cnn4Cc4ccccc4)c3)ncnc2cn1 [GW282974X] 90%
COc1ccc2c(-c3ccnc(Nc4cccc(OC(F)(F)F)c4)n3)cnn2n1 [GW810372X] 100%
Cl.O=C(O[C@H]1CN[C@H](C#Cc2cc3ncnc(Nc4ccc5c(cnn5Cc5ccccc5)c4)c3s2)C1)N1CCOCC1 [GSK200398A] 90%
CCS(=O)(=O)c1ccc(OC)c(Nc2ncc(-c3cccc(OC)c3)o2)c1 [GW580509X] 100%
CCc1ccc(Oc2nccc(-c3c(-c4ccc(F)cc4)ncn3C3CCNCC3)n2)cc1 [SB-242719] 96%
NS(=O)(=O)c1ccc(N/N=C2\C(=O)Nc3ccc(C(=O)NCc4ccncc4)cc32)cc1 [GW300657X] 89%
COc1ccc(COc2ccc(Cc3cnc(N)nc3N)cc2OC)cc1 [GW632580X] 97%
NS(=O)(=O)c1ccc(Nc2ncc(-c3ccccc3)o2)cc1 [GW572399X] 100%
COC(=O)Nc1nc2ccc(Oc3ccc(NC(=O)Nc4cc(C(F)(F)F)ccc4F)cc3)cc2s1.Cl [GW693917A] 78%
COc1cc(C)c(N(C)C(=O)CN(C)C)cc1Nc1nc(Nc2cccc(F)c2C(N)=O)c2cc[nH]c2n1 [GSK2219385] 92%
COc1cc(N2CCN(C(C)C)CC2)ccc1Nc1nc(Nc2ccc(F)cc2C(=O)NC[C@@H](O)CO)c2cc[nH]c2n1 [GSK1392956A] 94%
